Screening data (PubChem)
Sampled rows, rich in hits. Any-hit rate of the full collection: about 10%.
JMJD2A Tudor – qHTS Assay for Inhibitors of JMJD2A-Tudor Domain; Lysine-specific demethylase 4A (Homo sapiens), O75164; 390,000 tested, 4.4% active; Potency, µM (series often up to 114 µM), for the others: top-dose activity change, negative = inhibition, usual class: inhibitors; AlphaScreen JMJD2A-Tudor / H3K4me3 peptide binding; also: potency is read from the fitted curve at half-maximal effect; % is scaled to controls: 0 for no effect and ±100 for the full control effect; nearly all actives have a fitted effect of over 50% in size
HP1b chromo inh – HTS for Inhibitors of HP1-beta Chromodomain Interactions with Methylated Histone Tails; Potency, µM (series often up to 114 µM), for the others: at the highest dose activity change, negative = inhibition, usual class: inhibitors; AID 540317, 2011; Chromobox protein homolog 1 (Homo sapiens), P83916; 390,000 tested, 0.56% active; AlphaScreen HP1-beta / biotin-H3K9me3 peptide binding; also: potency is read from the fitted curve at half-maximal effect; nearly all actives have a fitted effect of over 70% in size
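Compound inhibition of the preformed complex between 50 nM HP1-beta and 50 nM biotinylated H3K9me3 peptide was read by AlphaScreen. Buffer was PBS pH 7.4 with 0.01% Tween-20. Incubations ran 30 min at room temperature, with 10 ug/mL donor/acceptor beads.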
CtBP-E1A blk – qHTS Assay for Inhibitors of the CtBP/E1A Interaction | activity change, % (concentration not given with the values) | 340,000 tested, 0.49% active | CtBP / adenovirus E1A interaction (AlphaScreen) | AlphaScreen GST-E1A/His-CtBP binding, 1536-well; stronger effect = lower value; in the data active = activity change below about -65%; inconclusive = mostly about -30% to -63%; also: % is scaled to controls: 0 for no effect and ±100 for the full control effect
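Steps: dispense buffer (Tris pH 8.0, NaCl 300 mM, TCEP 1 mM, BSA, Tween 20); add 5X protein mix (GST-E1A, His-CtBP, 125 nM each); pin 23 nL compound; 2 h at 37 °C, dark; add 5X beads (50 ug/mL); 1 h; read.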
Six1-Eya2 inh – qHTS Assay for Inhibitors of the Six1/Eya2 Interaction; Homeobox protein SIX1 (Homo sapiens) + Protein phosphatase EYA2 (Homo sapiens), …; AlphaScreen GST-Six1/His-Eya2 binding, biochemical; stronger effect = lower value; activity change, % (test concentration not listed); 360,000 tested, 0.56% active; in the data active = activity change below about -65%; inconclusive = mostly about -30% to -63%; also: % is scaled to controls: 0 for no effect and ±100 for the full control effect
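Six1/Eya2 binding was read as AlphaScreen signal after compounds were pinned into GST-Six1 plus His-tagged Eya2 (5X stock 250/500 nM) in pH 8.0 Tris/NaCl/TCEP buffer, beads added, then incubated 1 h, 37 C, dark.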
BAZ2B inh – qHTS Assay for Inhibitors of BAZ2B; AlphaScreen BAZ2B-H3K14Ac peptide displacement; Potency, µM (top dose mostly 114 µM), inactives show at the top dose activity change, negative = inhibition, hits mostly inhibitors; 360,000 tested, 4.4% active; also: potency is read from the fitted curve at half-maximal effect; % is scaled to controls: 0 for no effect and ±100 for the full control effect; nearly all actives have a fitted effect of over 60% in size
Target sequence (Q9UIF8 whole entry, looked up): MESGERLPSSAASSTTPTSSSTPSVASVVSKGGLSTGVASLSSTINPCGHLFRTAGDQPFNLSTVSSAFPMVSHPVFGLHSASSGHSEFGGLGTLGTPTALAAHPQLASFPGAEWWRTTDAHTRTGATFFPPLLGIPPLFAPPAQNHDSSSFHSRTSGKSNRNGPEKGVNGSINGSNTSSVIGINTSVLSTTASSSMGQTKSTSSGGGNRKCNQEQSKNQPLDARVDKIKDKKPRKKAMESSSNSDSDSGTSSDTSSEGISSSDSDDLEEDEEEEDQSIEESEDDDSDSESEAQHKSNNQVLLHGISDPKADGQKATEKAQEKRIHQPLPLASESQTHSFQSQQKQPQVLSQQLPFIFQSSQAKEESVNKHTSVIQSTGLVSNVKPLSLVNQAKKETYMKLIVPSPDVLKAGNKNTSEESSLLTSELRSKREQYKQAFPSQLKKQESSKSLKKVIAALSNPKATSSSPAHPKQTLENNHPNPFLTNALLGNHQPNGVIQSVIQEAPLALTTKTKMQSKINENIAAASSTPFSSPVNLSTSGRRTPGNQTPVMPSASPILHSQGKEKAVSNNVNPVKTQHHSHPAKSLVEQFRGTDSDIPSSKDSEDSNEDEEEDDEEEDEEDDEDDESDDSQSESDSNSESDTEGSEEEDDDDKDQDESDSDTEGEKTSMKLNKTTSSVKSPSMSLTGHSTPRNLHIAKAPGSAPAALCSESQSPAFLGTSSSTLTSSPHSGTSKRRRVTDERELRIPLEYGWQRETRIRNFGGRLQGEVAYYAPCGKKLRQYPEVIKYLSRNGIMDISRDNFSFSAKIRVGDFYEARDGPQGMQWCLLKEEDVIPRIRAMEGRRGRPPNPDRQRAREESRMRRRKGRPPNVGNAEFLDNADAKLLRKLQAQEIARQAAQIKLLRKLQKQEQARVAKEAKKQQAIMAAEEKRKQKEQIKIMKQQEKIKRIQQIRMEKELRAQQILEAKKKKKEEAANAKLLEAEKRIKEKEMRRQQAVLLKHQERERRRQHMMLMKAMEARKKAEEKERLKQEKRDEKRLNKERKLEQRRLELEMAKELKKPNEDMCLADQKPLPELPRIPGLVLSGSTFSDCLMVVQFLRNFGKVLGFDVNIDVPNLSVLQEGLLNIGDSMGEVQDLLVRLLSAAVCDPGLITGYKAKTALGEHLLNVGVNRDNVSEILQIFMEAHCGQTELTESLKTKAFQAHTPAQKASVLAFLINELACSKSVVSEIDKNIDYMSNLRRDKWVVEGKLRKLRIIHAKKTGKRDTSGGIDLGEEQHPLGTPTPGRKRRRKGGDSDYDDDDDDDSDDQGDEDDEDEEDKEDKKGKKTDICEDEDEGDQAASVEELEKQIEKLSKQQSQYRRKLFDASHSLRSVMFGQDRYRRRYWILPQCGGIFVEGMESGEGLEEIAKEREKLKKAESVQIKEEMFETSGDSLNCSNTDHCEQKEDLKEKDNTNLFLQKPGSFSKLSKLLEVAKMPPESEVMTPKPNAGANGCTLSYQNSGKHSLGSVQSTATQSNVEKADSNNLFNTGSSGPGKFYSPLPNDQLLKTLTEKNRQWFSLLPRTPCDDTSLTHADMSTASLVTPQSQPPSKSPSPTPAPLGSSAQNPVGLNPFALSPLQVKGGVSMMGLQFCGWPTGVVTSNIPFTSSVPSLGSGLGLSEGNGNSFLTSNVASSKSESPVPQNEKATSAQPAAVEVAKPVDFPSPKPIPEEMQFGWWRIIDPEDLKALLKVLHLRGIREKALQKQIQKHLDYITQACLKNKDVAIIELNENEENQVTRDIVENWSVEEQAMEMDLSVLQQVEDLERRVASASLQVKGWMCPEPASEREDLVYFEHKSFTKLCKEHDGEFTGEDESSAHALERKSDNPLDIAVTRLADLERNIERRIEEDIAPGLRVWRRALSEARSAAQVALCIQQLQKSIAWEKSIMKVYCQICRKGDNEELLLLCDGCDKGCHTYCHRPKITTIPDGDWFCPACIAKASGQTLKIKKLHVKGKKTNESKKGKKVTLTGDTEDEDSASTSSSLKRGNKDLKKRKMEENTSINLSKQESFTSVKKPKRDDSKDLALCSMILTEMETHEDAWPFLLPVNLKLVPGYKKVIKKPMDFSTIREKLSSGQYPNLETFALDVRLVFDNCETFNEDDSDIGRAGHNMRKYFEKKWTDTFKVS
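In this displacement format the biotinylated H3(5-23) peptide acetylated at Lys14 serves as ligand at 50 nM, with BAZ2B at 50 nM in PBS pH 7.4 containing 0.01% Tween-20. Donor and acceptor beads are 10 ug/mL final.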
G9a block – qHTS Assay for Inhibitors of Histone Lysine Methyltransferase G9a; Potency, µM (highest dose often 102 µM), inactives show at the highest dose activity, negative = inhibition, usual class: inhibitors; 350,000 tested, 8.8% active; G9a H3K9 monomethylation, AlphaScreen, 2 h; also: potency is read from the fitted curve at half-maximal effect; % is scaled to controls: 0 for no effect and ±100 for the full control effect; nearly all actives have a fitted effect of over 75% in size
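Using a bead-based AlphaScreen, monomethylated H3K9 product from 2 h room-temperature reactions (G9a 20 nM, peptide 500 nM, SAM 20 uM) was detected with 0.5 ug/mL rabbit anti-H3K9me1 antibody.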
* marks the source's active call; other numbers are inactive results; u = inconclusive; x = not tested or not shown; [ ] = dose if it differs, or a comment. Unless noted, calls follow the shape of the dose curve; as a rule, active = well fitted inhibition curve with a large enough effect; inconclusive = small, poorly fitted or top-dose-only effect; inactive = no such curve, though single readings can be large or run the other way.

SMILES	JMJD2A Tudor	HP1b chromo inh	CtBP-E1A blk	Six1-Eya2 inh	BAZ2B inh	G9a block
Cc1cccc(NC(=O)CSc2ncc3c(n2)-c2ccccc2N(Cc2ccc(F)cc2)S3(=O)=O)c1C	-15%	-5%	x	x	u	0%[59 µM]
CC(=O)NC(=S)Nc1sc2c(c1C#N)CCCCC2	-24%	-12%	0	-3	4%	45µM*
Cc1cc(C(=O)COC(=O)c2ccco2)c(C)n1Cc1ccco1	u	u	x	-21	x	u
CCCOc1ccc(C(=O)c2nc3c(n2O)CCCCC3)cc1	u	10%	-6	-5	-5%	-20%[12.7 µM]
COc1cccc(C(NC(C)=O)c2nc(-c3cc4ccccc4o3)cs2)c1 (stereo not given)	x	x	3	5	x	x
Cc1cc2c(s1)c1cnn(Cc3c(F)cccc3C(F)(F)F)c(=O)c1n2C	-16%	x	x	x	x	x
O=C(Nc1ccc(Cl)cc1)Nc1ccccc1CC[N+](=O)[O-]	22µM*	-8%	1	-1	-28%	-43%
CC(=O)C1=C(c2ccccc2)NC(=S)NC1c1ccc(O)c(O)c1 (stereo not given)	-16%	24%	-17	9	u	8.9µM*
CC(C)c1ccc(CNc2ccc3c(c2)ncn3C)cc1	u	1%	-2	-13	40µM*	u
CN(C)C(CNC(=O)c1cc(S(=O)(=O)N(C)c2ccccc2)ccc1Cl)c1ccccc1 (stereo not given)	u	-4%	-9	2	-14%	-39%
CC12CCC(C(=O)N(CC(O)CN3CCN(Cc4ccccc4)CC3)C1=O)C2(C)C (stereo not given)	-6%	26%	5	6	u	-48%[12.7 µM]
Cc1ccccc1NC(=O)Cn1c(=O)n(CCC(=O)N2CCc3ccccc3C2)c(=O)c2ccccc21	-16%	-6%	x	x	-26%	10%[59 µM]
COc1ccc(C(=O)OC(C)C(=O)NC2CCCCC2C)cc1S(=O)(=O)N1CCOCC1 (stereo not given)	0%	29%	11	0	-7%	79µM*
Nc1ccc2nc(CCc3ccccc3)[nH]c2c1	u	-6%	10	-12	u	7.9µM*
CCC(C)NC(=O)COC(=O)Cc1sc(N)nc1-c1ccc(C)cc1 (stereo not given)	-20%	-14%	1	7	-12%	-10%[59 µM]
CSC1=N/C(=C\c2ccc(Cl)cc2)C(=O)N1N(C)C	-5%	28%	-4	-5	-27%	15%
O=C(CCCn1c(SCC(=O)NC2CCCCC2)nc2ccccc2c1=O)NCC1CCCO1 (stereo not given)	-7%	17%	5	2	2%	-2%
CC[n+]1c(C)cc(C)n1-c1ccccc1	u	27%	4	14	x	50µM*
Cc1cccc2cc(C3CC(c4cccs4)=NN3C(=O)CCC(=O)O)c(Cl)nc12 (stereo not given)	32µM*	0%	4	2	u	6%[59 µM]
CN(C)c1ccc(C=Nc2ccccc2)cc1	-10%	13%	-5	-3	50%[57.1 µM]	23%[59 µM]
CCCCCOC(=O)CSc1nc2sc3c(c2c(=O)n1Cc1ccccc1)CC(C)(CC)OC3 (stereo not given)	-3%	39%	x	x	4%	14%[59 µM]
CCOc1ccccc1N1CCN(C(=S)NCc2ccco2)CC1	-34%	-32%	-3	-1	-34%	50µM*
COc1ccc(NC(=O)c2ccc(-c3ccccc3C(F)(F)F)o2)cc1	-13%	35%	11	7	8%	71µM*
CCN1/C(=C2\C(=O)N(c3ccccc3)N=C2C)C=Cc2cc(C)ccc21	-8%	21%	4	-1	56µM*	u
Cc1ccc(NCCC(=O)c2cccc([N+](=O)[O-])c2)c(C)c1	32µM*	u	u	u	28µM*	u
SMILES	JMJD2A Tudor	HP1b chromo inh	CtBP-E1A blk	Six1-Eya2 inh	BAZ2B inh	G9a block
CCOC(=O)c1c(-c2ccc(F)cc2)csc1NC(=O)C1CCCO1 (stereo not given)	23%	4%	1	9	8%	20µM*
O=C(O)c1ccc(/C=N/N2CCN(Cc3cccc4ccccc34)CC2)cc1	-35%	-13%	-4	1	-33%	45µM*
O=C1SC(SC(=Nc2ccccc2)Nc2ccccc2)C(=O)N1c1ccccc1 (stereo not given)	u	u	-14	-15	u	45µM*
O=C(Nc1ccc(Cl)cc1)c1ccc2ncsc2c1	3%	45%	x	21	2%	45µM*
O=C(Cn1c(=O)nc(-c2ccccc2)c2ccccc21)Nc1cccc(C(F)(F)F)c1	-23%	21%	x	x	-17%	32%[59 µM]
O=C(N/N=C/c1ccco1)C1CC1c1ccccc1 (stereo not given)	u	u	-5	-9	50µM*	-20%
CC(C)CC(=O)N1CCN(Cc2ccc(C(F)(F)F)cc2)CC1	28µM*	u	x	-2	u	x
COc1cc(C(=O)Nc2ccc(N3CCOCC3)cc2)ccc1OCc1c(C)noc1C	-21%	27%	2	2	-5%	50µM*
COc1cc(NC(=O)c2ccc(OCc3c(C)noc3C)c(OC)c2)cc(OC)c1	-12%	25%	-23	-17	x	x
c1ccc(NC(c2ccccc2)c2ccncc2)cc1 (stereo not given)	-10%	57%	31	22	0%	32µM*
O=C(CSc1ccc2c(c1)OCCO2)Nc1ncccc1O	50µM*	37%	-9	-20	u	5%[0.501 µM]
CCOCCCNC(=O)c1ccc2c(=O)n(CCc3ccccc3)c(=O)[nH]c2c1	3%	30%	x	x	1%	0%[59 µM]
c1ccc(-c2nc(-c3ccccn3)nc(-c3ccccn3)n2)nc1	-18%	10%	u	u	-4%	47%[59 µM]
Cn1c(Cc2ccccc2)nnc1SCC(=O)N1CCCCC1	-12%	27%	1	3	4%	1%[59 µM]
COc1ccc(N(CC(=O)N2CCc3ccccc3C2)S(=O)(=O)c2ccc(C)cc2)cc1Cl	-20%	5%	x	x	-6%	u
COc1ccc2c(CNCc3ccco3)c(C(=O)O)n(Cc3ccc(F)cc3Cl)c2c1	-25%	13%	x	x	u	-14%[59 µM]
Cc1cc(C)cc(OCC(=O)Nc2cccc3cccnc23)c1	1%	57%	x	x	0%	23%[59 µM]
COc1ccc(S(=O)(=O)N2CCN(Cc3ccc(OC)c(OC)c3)CC2)cc1	-8%	55%	-19	15	7%	x
